Screening results deposited in PubChem by National Center for Advancing Translational Sciences (NCATS).
Pol iota inh – qHTS for Inhibitors of Polymerase Iota; DNA polymerase iota (Homo sapiens), Q9UNA4; Pol iota fluorescent replication assay, 10 min; Potency, µM (highest dose often 115 µM), inactives show at the highest dose activity, negative = inhibition, most hits filed as inhibitors; 390,000 compounds, 1% hits; further: potency means the concentration at half of the fitted maximal effect
Target sequence (Q9UNA4 whole entry, looked up): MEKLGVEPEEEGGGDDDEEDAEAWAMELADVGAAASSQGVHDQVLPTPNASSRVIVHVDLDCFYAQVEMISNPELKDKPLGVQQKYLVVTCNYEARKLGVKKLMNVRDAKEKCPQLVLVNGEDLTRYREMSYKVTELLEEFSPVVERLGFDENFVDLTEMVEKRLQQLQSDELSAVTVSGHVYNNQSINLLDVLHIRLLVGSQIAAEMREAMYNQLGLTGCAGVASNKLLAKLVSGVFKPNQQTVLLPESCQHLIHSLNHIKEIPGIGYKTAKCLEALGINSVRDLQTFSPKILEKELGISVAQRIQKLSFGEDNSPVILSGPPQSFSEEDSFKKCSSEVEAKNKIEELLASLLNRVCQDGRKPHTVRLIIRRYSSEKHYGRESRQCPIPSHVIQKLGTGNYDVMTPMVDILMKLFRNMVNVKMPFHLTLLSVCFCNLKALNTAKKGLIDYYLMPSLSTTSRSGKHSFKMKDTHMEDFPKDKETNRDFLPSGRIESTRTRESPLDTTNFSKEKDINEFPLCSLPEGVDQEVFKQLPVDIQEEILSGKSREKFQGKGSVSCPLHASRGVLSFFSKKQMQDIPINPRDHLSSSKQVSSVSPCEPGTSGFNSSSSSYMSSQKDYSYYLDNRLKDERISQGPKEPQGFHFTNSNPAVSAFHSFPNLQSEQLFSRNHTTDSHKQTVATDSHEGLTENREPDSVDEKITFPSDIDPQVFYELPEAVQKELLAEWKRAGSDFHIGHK
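Fluorescent replication assay read twice, at 0 min and 10 min after adding 50 nM (final) substrate. Enzyme (10 nM) and compounds were first incubated 15 min at room temperature; enzyme-free buffer wells were negative controls.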
Pol eta inh-1 – qHTS for Inhibitors of Polymerase Eta. 390,000 compounds, 1.2% hits. Potency, µM (titrated, usually from 114 µM), for the others: at the top dose activity change, negative = inhibition, most hits filed as inhibitors. recombinant Pol eta, fluorescent DNA replication assay. DNA polymerase eta (Homo sapiens), Q9Y253. AID 588591, 2011; further: potency means the concentration at half of the fitted maximal effect; on the % scale 0 is the no-effect control and ±100 the full control effect
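Fluorescent replication assay: 50 nM final substrate added after a 15 min room-temperature compound preincubation with 10 nM enzyme. Signal taken at 0 min and again at 10 min.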
Pol kappa inh-1 – qHTS for Inhibitors of Polymerase Kappa | purified Pol kappa, fluorescent DNA synthesis assay, 10 min | Potency, µM (series often up to 107 µM), for the others: at the highest dose activity, negative = inhibition, hits mostly inhibitors | 400,000 compounds, 0.53% hits | AID 588579, 2011; further: potency means the concentration at half of the fitted maximal effect; on the % scale 0 is the no-effect control and ±100 the full control effect
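Activity was followed as the change in fluorescence between reads at 0 and 10 min after starting the reaction with 50 nM substrate. Beforehand, 10 nM polymerase had been preincubated with compound for 15 min at room temperature.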
PI5P4K alpha inh – qHTS for Inhibitors of phosphatidylinositol 5-phosphate 4-kinase (PI5P4K) | max response, % | 330,000 compounds, 1.2% hits | PI5P4Kalpha enzyme, ADP-Glo luminescence, 60 min; hits give low values | Phosphatidylinositol 5-phosphate 4-kinase type-2 alpha (Homo sapiens), P48426; active means max response of -50% or lower; inconclusive means between -30% and -50%; inactive means -30% or higher; further: value at the top dose of about 77 µM; on the % scale 0 is the no-effect control and ±100 the full control effect
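Enzyme plus substrate dispensed, test compounds pinned in, then ATP (5 microM final) added. After 60 min at RT, ADP-Glo reagent 1 for 45 min and reagent 2 for 30 min preceded luminescence imaging.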
Pol beta inh – qHTS Assay for Inhibitors of DNA Polymerase Beta; 340,000 compounds, 1.3% hits; Pol beta primer extension/strand displacement, fluorescence kinetic; Potency, µM (titrated, usually from 114 µM), without a hit: top-dose activity change, negative = inhibition, usual class: inhibitors; P06746; AID 485314, 2010; further: potency means the concentration at half of the fitted maximal effect; on the % scale 0 is the no-effect control and ±100 the full control effect
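Homogeneous kinetic assay of primer extension and strand displacement by 10 nM Pol beta, preincubated 15 min at room temperature with compound before 50 nM substrate (final) was added. Read at 0 and 10 min; four-parameter Hill fit.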
WRN helicase inh-1 – qHTS for Inhibitors of WRN Helicase | Bifunctional 3'-5' exonuclease/ATP-dependent helicase WRN (Homo sapiens), Q14191 | WRN helicase unwinding, fluorescent forked duplex, kinetic | Potency, µM (titrated, usually from 114 µM), for the others: top-dose activity change, negative = inhibition, actives largely listed as inhibitors | 360,000 compounds, 0.46% hits; further: potency means the concentration at half of the fitted maximal effect; on the % scale 0 is the no-effect control and ±100 the full control effect; nearly all actives have a fitted effect of over 55% in size
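Screening of the MLSMR collection measured strand separation of a quenched forked DNA duplex (100 nM) by 20 nM WRN with 2 mM ATP, all final. Compounds were preincubated with enzyme 15 min at room temperature.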
Pol kappa inh-2 – qHTS for Inhibitors of Polymerase Kappa: Confirmatory Assay for Cherry-picked Compounds. AID 720501, 2013. shares compounds with Pol eta inh-1. 920 compounds, 76% hits. Potency, µM, hits mostly inhibitors. purified Pol-kappa, fluorescent strand-displacement substrate; further: potency means the concentration at half of the fitted maximal effect
Pol eta inh-2 – qHTS for Inhibitors of Polymerase Eta: Confirmatory Assay for Cherry-picked Compounds; Pol eta primer extension, TAMRA/BHQ fluorescence, 10 min; 2,600 compounds, 64% hits; shares compounds with Pol eta inh-1; Potency, µM, hits mostly inhibitors; AID 720502, 2013; further: potency means the concentration at half of the fitted maximal effect
WRN helicase inh-2 – qHTS for Inhibitors of WRN Helicase: Confirmatory Assay for Cherry-picked Compounds; shares compounds with WRN helicase inh-1; WRN helicase DNA unwinding, fluorescence kinetic; Potency, µM (highest dose often 57.1 µM), for inactives: top-dose activity, negative = inhibition, usual class: inhibitors; 610 compounds, 63% hits; AID 720497, 2013; further: potency means the concentration at half of the fitted maximal effect; nearly all actives have a fitted effect of over 65% in size
TO DNA binding – qHTS for Inhibitors of WRN Helicase: Thiazole Orange DNA Binding Counterscreen; shares compounds with WRN helicase inh-1; thiazole orange DNA binding displacement, fluorescence; Potency, µM (titrated, usually from 57.1 µM), for inactives: at the top dose activity change, negative = inhibition, actives largely listed as inhibitors; 610 compounds, 10% hits; AID 720499, 2013;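 further: drop in dye fluorescence marks compound binding to DNA; potency means the concentration at half of the fitted maximal effect; on the % scale 0 is the no-effect control and ±100 the full control effect; nearly all actives have a fitted effect of over 60% in size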
BLM helicase inh – qHTS for Inhibitors of WRN Helicase: BLM Helicase Counterscreen for WRN Inhibitors; shares compounds with WRN helicase inh-1; Recombinant BLM helicase DNA unwinding, red fluorescence; Potency, µM (series often up to 57.1 µM), for the others: top-dose activity change, negative = inhibition, usual class: inhibitors; 610 compounds, 60% hits; further: potency means the concentration at half of the fitted maximal effect; nearly all actives have a fitted effect of over 60% in size
Numbers without * were called inactive; u = inconclusive; x = no result shown; ! = a repeat was not active; [ ] = remark or other dose. Shown are actives, neighbours in structure and some others; about 2.8% of the full set was active somewhere. Unless noted, the call rests on the fitted dose curve; in most records, active means well fitted curve in the direction sought with a large enough effect; inconclusive means small, poorly fitted or top-dose-only effect, or another doubt; inactive means no such curve, though single readings can be large; an effect the other way counts as inactive or inconclusive.

SMILES | Pol iota inh | Pol eta inh-1 | Pol kappa inh-1 | PI5P4K alpha inh | Pol beta inh | WRN helicase inh-1 | Pol eta inh-2 | others
COc1ccc(NC(=O)C2CCN(C(=O)c3sc4nc[nH]c(=O)c4c3C)CC2)c(OC)c1 | -1% | 7% | -1%[60.1 µM] | x | -24% | x | x
Cc1ccc(C)c(NC(=O)CCNS(=O)(=O)c2ccc3[nH]c(=O)oc3c2)c1 | -17% | 22µM* | 3% | 1 | 11µM* | -10%[11.6 µM] | u
CN(C)C(=O)COc1ccccc1C(=O)OCC(=O)Nc1ccc(Oc2ccc(Br)cc2)cc1 | 11% | x | -13% | x | x | x | x
N#Cc1c(C(=O)c2cccs2)no[n+]1[O-] | x | x | x | x | x | x | u | WRN helicase inh-2=22µM*;TO DNA binding=-8%;BLM helicase inh=24µM*
CCCC(O)c1nc2ccccc2n1Cc1ccccc1OC (stereo not drawn) | 0% | -6% | -7% | x | 4% | x | x
CC1CCN(C(=O)CSc2nc(-c3ccccc3)no2)CC1 | -16% | -19% | -2% | x | -23% | x | x
Cn1c2ccccc2c2cc(/C=N/NC(=O)c3cc(O)cc(O)c3)ccc21 | 28µM* | 22µM* | u | -74* | 89µM* | u | 54* | Pol kappa inh-2=47*
CCN(CC)c1ccc(/C=C2\C(=O)c3ccc(C(=O)O)cc3C2=O)cc1 | u | 7.9µM* | u | -70* | 40µM* | 40µM* | 27* | WRN helicase inh-2=22µM*;TO DNA binding=124%;BLM helicase inh=u
Nc1c(-c2nc(-c3ccccc3)no2)nnn1CC(=O)Nc1ccccc1 | u | x | 7% | x | u | x | x
COc1ccc(-c2noc(N3CCC(C(=O)Nc4cccc(C)c4C)CC3)n2)cc1 | -5% | -10% | -2%[60.1 µM] | x | -18% | x | x
Oc1ccc(/C=N/Nc2ncnc3c2ncn3Cc2ccccc2)cc1O | 2.2µM* | 3.2µM* | u | u | 3.5µM* | u | 48* | WRN helicase inh-2=7.6µM*;TO DNA binding=19µM*;BLM helicase inh=2.4µM*
N#Cc1c(-c2ccc(Cl)c([N+](=O)[O-])c2)no[n+]1[O-] | x | x | x | x | x | x | 76* | WRN helicase inh-2=19µM*;TO DNA binding=-13%;BLM helicase inh=22µM*
Cc1ccc(-n2ncc(C#N)c2N)cc1 | u | -8% | -8% | 2 | 14% | -9% | x
O=C(C=Cc1ccccc1Cl)c1ccccc1 | u | u | -17% | 2 | x | -15% | x
N#Cc1cc(C(=O)c2ccccc2O)cn(-c2nccs2)c1=O | -16% | 16µM* | -29% | u | 20µM* | -7%[11.6 µM] | 67*
COc1cccc2c1cc1c(=O)n(CC(=O)N3CCN(c4ccccc4F)CC3)nc(C)n12 | -10% | 2% | 5% | x | 29% | x | x
CCCCNC(=O)c1ccc(Cn2c(=S)[nH]c3c([nH]c4ccc(OC)cc43)c2=O)cc1 | 12% | u | -13% | -20 | u | -30% | x
c1csc(Cc2nn3c(-c4n[nH]c5c4CCC5)nnc3s2)c1 | u | 11µM* | -33% | u | 28µM* | -36% | u
Cc1ccc(N=C2NC(=O)/C(=C/C=C/c3ccco3)S2)cc1 | 3.2µM* | 10µM* | 20µM* | -78* | 22µM* | 35µM* | 67*
O=C(CSc1nc2ccccc2c(=O)n1Cc1ccco1)NCc1ccco1 | 32µM* | 79µM* | u | x | u | -33%[57.1 µM] | u
CC(=O)N(C)c1ccc(N=Nc2c(C)[nH]n(C(N)=S)c2=O)cc1 | -15% | -11% | -7%[60.1 µM] | -10 | -1% | 5% | x
COc1cc2nc(NCCCN3CCN(C)CC3)n3nc(-c4ccccc4)nc3c2cc1OC | u | u | u | 22 | 25µM* | 12µM* | x | WRN helicase inh-2=12µM*;TO DNA binding=-29%;BLM helicase inh=-5%
COC(=O)Cc1cc(C)cc2c(=O)cc(-c3ccoc3)oc12 | u | 50µM* | -41% | u | x | u | u
CCOC(=O)c1nn(-c2ccccc2C)c(=O)c2c(N)scc12 | u | -4% | -9% | u | -26% | u | x | WRN helicase inh-2=u;TO DNA binding=35%;BLM helicase inh=u
CNc1ncnc2c1ncn2[C@H]1CN(CCN2CCOCC2)C[C@@H](CO)O1 | x | x | x | -3 | x | -4% | x
Cc1ccc2nc(NC(=O)CSc3nccn3Cc3ccc(Cl)cc3)sc2c1 | -1% | -2% | -7%[60.1 µM] | x | -1% | x | x
CCCCOc1ccc(CNC(=O)Cc2ccc(NC(=O)N3CCCCc4ccccc43)cc2)cc1 | -23% | -25% | 5% | x | 0% | x | x
Cc1cccc(C(=O)N=c2c(C#N)cc3c(=O)n4cccc(C)c4nc3n2Cc2ccco2)c1 | 8.9µM* | 4.5µM* | 28µM* | -93* | 20µM* | 25µM*! | 43* | WRN helicase inh-2=24µM*;TO DNA binding=-29%;BLM helicase inh=u
COc1ccc(NC(=O)C(c2ccc(C(F)(F)F)cc2)n2c(=O)c(-c3cc4ccccc4[nH]3)nc3ccccc32)cc1 (stereo not drawn) | x | x | x | 3 | x | -5% | x
Cc1cccc(NC(=O)C2CC(O)CN2C(=O)Oc2ccccc2)c1 (stereo not drawn) | 57% | -10% | -5% | 10 | 12% | 4% | x
